From PubChem BioAssay (NCATS)
Results filed as inconclusive are left out. Activity calls are given as the source filed them. Unless noted, calls come from the whole dose curve; as a rule, active = well fitted curve in the direction sought with a large enough effect; inconclusive = small, poorly fitted or top-dose-only effect, or another doubt; inactive = no such curve, though single readings can be large; an effect the other way counts as inactive or inconclusive.

Experiments:
[1] = biological target: Mitogen-activated protein kinase 10 (Mus musculus) (UniProt Q61831); test: JNK3 AlphaScreen Assay (AID 530; active = well fitted curve in either direction with a large enough effect, not every such curve was filed as active;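 note: kinase came from lysate of stimulated human HepG2 cells; signal reports phosphorylation of biotinylated GST-cJun 1-79 at Ser73 with 10 µM ATP; % is set by controls: 0 for no effect and ±100 for the full control effect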)
Summary of the method: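 Inhibitors reduce antibody binding to phosphorylated biotin-cJun, lowering AlphaScreen luminescence. Lysates from HepG2 cells pre-activated by IL-1beta plus TNF-alpha supplied JNK3; compounds were titrated.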

[2] = Cell Viability - Mesenchymal (AID 546);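 note: cells exposed to compound for 40 hours before reading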
Summary of the method: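 Normal human renal glomerulus-derived kidney mesenchymal cells, 1000 per well in complete medium, were treated with compounds for 40 hr at 37 °C. Viability was read as intracellular ATP by CellTiter-Glo luminescence; AC50 values came from Hill-equation fits of qHTS concentration-response data.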

[3] = Cellular Toxicity (caspase-3) SHSY5Y (AID 657)
Summary of the method: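 SH-SY5Y human neuroblastoma cells, 1500/well, exposed to compound for 16 hours at 37 °C in complete medium. Caspase-3/7 activity read by Caspase-Glo luminescence after 1 hr at room temperature, normalized to DMSO and 10 uM staurosporine; AC50 from Hill fit.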

[4] = Cellular Toxicity (caspase-3) Hek293 (AID 664); details: HEK293 caspase-3 activation, DMSO = 0%, 100 µM tamoxifen = 100%; at 92.2 µM (top of the series);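 note: cells exposed to compound for 16 h at 37 °C before readout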
Summary of the method: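 HEK293 cells in complete medium treated 16 h at 37 °C, then Caspase-Glo 3/7 luminescence read after 20 min at room temperature. Normalized to DMSO and 100 uM tamoxifen; AC50 from Hill fit of concentration-response.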

[5] = Cellular Toxicity (caspase-3) NIH 3T3 (AID 666);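 note: caspase signal read after 16 h compound exposure; 0% = DMSO basal and 100% = 100 µM tamoxifen stimulation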
Summary of the method: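 Mouse NIH 3T3 fibroblasts (1000/well) treated 16 h at 37 C; caspase-3/7 activity measured by Caspase-Glo 3/7 luminescence after 20 min. Normalized to DMSO and 100 uM tamoxifen; AC50 from Hill fits.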

[6] = MultiTox-Fluor Cytotoxicity Assay - LYMP1-001 - Dead Cells (AID 946)
Summary of the method: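 Cytotoxicity as increased dead-cell protease fluorescence (bis-AAF-R110, 485/520 nm), read 60 min after MultiTox-Fluor reagent. Human lymphoblastoid line exposed 16 h; Hill-fitted AC50, with DMSO as 0% and 15 uM tetraoctylammonium bromide as 100%.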

[7] = Cell Viability - LYMP2-009 (AID 968);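 note: 0% = DMSO alone and the full-kill end = tetraoctylammonium bromide at 92 µM; nearly all actives have a fitted effect of over 55% in size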
[8] = Cell Viability - LYMP2-019 (AID 973);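 note: 0% = DMSO alone and full effect = 92 µM tetraoctylammonium bromide; nearly all actives have a fitted effect of over 55% in size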
Summary of the method: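 Human lymphoblastoid LYMP2-019 cells (2500/well) preincubated 5 h at 37 C, then treated 24 h at 37 C in complete medium. Viability by CellTiter-Glo ATP luminescence after 30 min at room temperature; AC50 from Hill fits.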

[9] = Cell Viability - LYMP2-023 (AID 975);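 note: cellular ATP measured by luciferase luminescence as viability proxy; cells exposed to compound for 24 hours at 37 °C; plate controls were DMSO only for no effect and 92 µM tetraoctylammonium bromide control for full effect; nearly all actives have a fitted effect of over 55% in size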
Summary of the method: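 LYMP2-023 human lymphoblastoid cells, 2500/well, preincubated 5 hr at 37 C, then compound-treated 24 hr at 37 C in complete medium. CellTiter-Glo luminescence (ATP) after 30 min at room temperature; AC50 from Hill-equation fits; tetraoctylammonium bromide positive control.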

[10] = Cell Viability - LYMP2-002 (AID 977);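 note: plate controls were DMSO only for no effect and 92 µM tetraoctylammonium bromide for full effect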
Summary of the method: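 Luminescent ATP readout (CellTiter-Glo, 30 min room temperature) after 24 h compound exposure at 37 C of a human lymphoblastoid line, 2500 cells/well. AC50 values derived by standard Hill fitting of qHTS concentration-response data.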

[11] = Cell Viability - LYMP2-008 (AID 980); note: % is set by controls: 0 for no effect and ±100 for the full control effect; nearly all actives have a fitted effect of over 60% in size
Summary of the method: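 LYMP2-008 lymphoblastoid cells (2500/well) plated 5 h, then treated 24 h at 37 C in complete medium. Viability read as intracellular ATP by CellTiter-Glo luminescence after 30 min at room temperature; AC50 from Hill fits.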

[12] = qHTS assay for small molecule activators of the p53 signaling pathway (AID 651743; active = well fitted activation curve with a large enough effect in the signal ratio, not every such curve was filed as active; the % refers to the signal ratio; note: % of control where 0% means no effect); details: HCT-116 p53RE-bla, beta-lactamase FRET ratio, 16 h; activation: active compounds read high
Summary of the method: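 Cell-based beta-lactamase reporter (p53 response elements, HCT-116 background). After a 5-hour preincubation, cells received compound for 16 hours at 37 C; substrate development ran 2 hours at room temperature.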

[13] = biological target: Tumor necrosis factor (Homo sapiens) (UniProt P01375); test: qHTS assay to identify small molecules that stimulate Tumor Necrosis Factor-alpha (TNF-alpha) secretion (AID 651757; active = well fitted curve in the direction sought with a large enough effect in the signal ratio; the % refers to the signal ratio; note: 0% is about no effect)
Chain of Tumor necrosis factor (Homo sapiens) (P01375 whole entry, looked up): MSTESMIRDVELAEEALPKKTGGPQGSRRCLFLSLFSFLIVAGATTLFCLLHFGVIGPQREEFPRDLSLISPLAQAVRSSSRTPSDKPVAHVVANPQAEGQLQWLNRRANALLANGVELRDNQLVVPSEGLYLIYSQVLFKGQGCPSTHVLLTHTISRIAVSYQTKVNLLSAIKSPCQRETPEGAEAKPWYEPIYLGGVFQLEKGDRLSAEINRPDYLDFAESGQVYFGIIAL
Summary of the method: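 THP-1 cells (3000/well) exposed to compounds 17 hrs at 37 C. Secreted TNF-alpha detected by HTRF with cryptate- and XL665-labeled anti-TNF-alpha antibodies after 3 hr at room temperature.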

[14] = qHTS assay for small molecule agonists of the antioxidant response element (ARE) signaling pathway measured by Nrf2-dependant transcriptional activity (AID 720636; active = well fitted curve in the direction sought with a large enough effect in the repeat runs; an effect the other way counts as inactive or inconclusive;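 note: HepG2 cells with an ARE-driven luciferase reporter; % of control where 0% means no effect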)
Summary of the method: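 Attachment 6 hr at 37 C, then compound versus DMSO vehicle for 16 hr in ARE-luc HepG2 cells (1% dialyzed FBS); luminescence recorded 30 min after ONE-Glo addition at room temperature.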

[15] = qHTS assay for small molecule antagonists of the retinoid-related orphan receptor gamma (ROR-gamma) signaling pathway - cell viability counter screen (AID 720652; active = well fitted curve in the direction sought with a large enough effect in the repeat runs; an effect the other way counts as inactive or inconclusive;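 note: CHO reporter cells with doxycycline-induced ROR-gamma expression; compound exposure lasted 16 hr before ATP read; % is set by controls: 0 for no effect and ±100 for the full control effect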)
Summary of the method: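 CHO cells carrying TET-inducible ROR and RORE-luciferase reporter, plated 5 hr, then dosed with compound plus doxycycline. After 16 hr at 37 C, viability read as intracellular ATP by CellTiter-Glo luminescence.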

[16] = qHTS assay for cell viability of the p53RE-bla HCT-116 cell line (AID 743292); note: % is set by controls: 0 for no effect and ±100 for the full control effect; nearly all actives have a fitted effect of over 55% in size
Summary of the method: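 Compound-exposed HCT-116 (p53RE-bla) cells, 4,000 per well, were kept 16 h at 37 C following a 5 h preincubation. Cell number was estimated from total ATP by CellTiter-Glo luminescence read after 30 min at room temperature.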

[17] = Cellular Toxicity (caspase-3) HepG2 (AID 654);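 note: cells exposed to compound for 16 hours before reading; 0% = DMSO alone and 100% = caspase signal from 100 µM tamoxifen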
Summary of the method: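 HepG2 cells (1500/well) were treated 16 h at 37 °C in complete medium, then caspase 3/7 activity was read by Caspase-Glo luminescence. Data were normalized to DMSO and 100 uM tamoxifen; AC50 came from Hill-equation fits of qHTS concentration-response.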

[18] = Cellular Toxicity (caspase-3) Jurkat (AID 655); details: Jurkat caspase-3 activation, luminescence; caspase-3 activation: at 92.2 µM (top of the series), DMSO = 0%, tamoxifen = 100%;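 note: cells exposed to compound for 16 h at 37 °C before reading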
Summary of the method: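 Jurkat cells (5000/well) in complete medium exposed 16 h at 37 C; caspase-3/7 activity read by Caspase-Glo luminescence after 20 min at room temperature. Normalized to DMSO and 100 uM tamoxifen; AC50 from Hill fits.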

[19] = Cellular Toxicity (caspase-3) SK-N-SH (AID 661);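 note: 0% = DMSO basal and 100% = 10 µM staurosporine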
Summary of the method: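 Human SK-N-SH neuroblastoma cells, 1500/well, were exposed to compounds for 16 hours at 37 °C. Caspase-Glo 3/7 luminescence was normalized to DMSO (basal) and 10 uM staurosporine (100%), and AC50 came from a Hill fit.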

[20] = Cell Viability - LYMP2-024 (AID 988);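 note: plate controls were DMSO only for no effect and 92 µM tetraoctylammonium bromide for full effect; nearly all actives have a fitted effect of over 60% in size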
Summary of the method: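 Human lymphoblastoid LYMP2-024 cells (2500/well) rested 5 hr, then treated with compound for 24 hr at 37 C in complete medium. Viability was measured as intracellular ATP by CellTiter-Glo luminescence. AC50 values came from Hill-equation fits.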

Cc1ccc([N+](=O)[O-])cc1
inactive: Potency [1] | Potency [2] | outcome [3] | caspase-3 activation [4] -0.449% | Potency [5] | outcome [6] | Potency [7] | Potency [8] | Potency [9] | Potency [10] | Potency [11] | activation [12] -4.73% | outcome [13] | Potency [14] | Potency [15] | Potency [16]

Clc1ccc(C(Cl)(Cl)Cl)cc1Cl
inactive: Potency [1] | Potency [2] | outcome [17] | caspase-3 activation [18] 0.663% | Potency [19] | caspase-3 activation [4] 1.11% | Potency [5] | outcome [6] | Potency [7] | Potency [9] | Potency [20] | activation [12] 0.791% | outcome [13] | Potency [15]

O=S(=O)(O)F
inactive: Potency [1] | outcome [17] | caspase-3 activation [18] 1.63% | outcome [3] | Potency [19] | caspase-3 activation [4] 4.29% | outcome [6] | Potency [7] | Potency [8] | Potency [9] | Potency [10] | Potency [11] | Potency [20] | outcome [13] | Potency [14] | Potency [15] | Potency [16]

Clc1ccc(C(Cl)(Cl)Cl)c(Cl)c1
inactive: Potency [1] | Potency [2] | outcome [17] | caspase-3 activation [18] -1.19% | outcome [3] | Potency [19] | Potency [5] | outcome [6] | Potency [7] | Potency [8] | Potency [9] | Potency [10] | Potency [11] | activation [12] -0.0334% | outcome [13] | Potency [14] | Potency [15] | Potency [16]

O=[N+]([O-])c1ccccc1-c1ccccc1
inactive: Potency [1] | outcome [3] | Potency [19] | Potency [5] | outcome [6] | Potency [7] | Potency [8] | Potency [9] | Potency [10] | Potency [11] | Potency [20] | activation [12] -1.36% | outcome [13] | Potency [16]

ClC(Br)Br
inactive: Potency [1] | Potency [2] | caspase-3 activation [18] 0.0387% | outcome [3] | Potency [19] | Potency [5] | Potency [7] | Potency [8] | Potency [9] | Potency [10] | Potency [11] | Potency [20] | activation [12] 6.47% | Potency [14] | Potency [15] | Potency [16]

CCCCCCCCCCCOC(=O)c1ccccc1C(=O)OCCCCCCCCCCC
inactive: Potency [1] | Potency [2] | outcome [17] | caspase-3 activation [18] 2.1% | outcome [3] | Potency [19] | Potency [5] | outcome [6] | Potency [7] | Potency [8] | Potency [9] | Potency [10] | Potency [20] | activation [12] 2.34% | Potency [14] | Potency [15] | Potency [16]

O=NN1CCCCC1
inactive: Potency [1] | Potency [2] | Potency [5] | outcome [6] | Potency [7] | Potency [8] | Potency [9] | Potency [10] | Potency [11] | Potency [20] | activation [12] -2.94% | outcome [13] | Potency [14] | Potency [15] | Potency [16]

Nc1ccc2ccccc2c1
inactive: Potency [1] | Potency [2] | outcome [17] | caspase-3 activation [18] 1.77% | outcome [3] | Potency [19] | Potency [5] | Potency [8] | Potency [10] | Potency [11] | Potency [20] | activation [12] 0.265% | outcome [13] | Potency [15]

S=c1[nH]c2ccccc2[nH]1
inactive: Potency [1] | Potency [2] | caspase-3 activation [18] -0.402% | Potency [5] | outcome [6] | Potency [7] | Potency [9] | Potency [10] | Potency [11] | Potency [20] | activation [12] -4.45% | Potency [14]

OCCBr
inactive: Potency [1] | Potency [19] | caspase-3 activation [4] 0.017% | Potency [5] | outcome [6] | Potency [7] | Potency [8] | Potency [9] | Potency [10] | Potency [11] | Potency [20] | Potency [14] | Potency [15] | Potency [16]

C=CCc1cc(OC)c2c(c1)OCO2
inactive: Potency [1] | Potency [2] | outcome [17] | caspase-3 activation [18] -0.188% | outcome [3] | caspase-3 activation [4] 1.27% | outcome [6] | Potency [8] | Potency [9] | Potency [10] | Potency [11] | activation [12] -0.222% | outcome [13] | Potency [14] | Potency [15] | Potency [16]

CCC#N
inactive: Potency [1] | outcome [17] | caspase-3 activation [18] -0.741% | outcome [3] | Potency [19] | caspase-3 activation [4] -0.76% | Potency [5] | outcome [6] | Potency [7] | Potency [8] | Potency [9] | Potency [11] | Potency [20] | outcome [13] | Potency [14] | Potency [15] | Potency [16]

O=C(O)C(Cl)(Cl)Br
inactive: Potency [1] | Potency [2] | caspase-3 activation [18] 1.43% | outcome [3] | Potency [19] | caspase-3 activation [4] 1.91% | Potency [5] | outcome [6] | Potency [7] | Potency [8] | Potency [9] | Potency [10] | Potency [20] | activation [12] -0.303% | Potency [16]

CC(C)(C)c1ccccc1O
inactive: Potency [1] | outcome [17] | caspase-3 activation [18] -1.03% | caspase-3 activation [4] -1.2% | outcome [6] | Potency [8] | Potency [10] | Potency [20] | outcome [13] | Potency [14] | Potency [16]

Oc1cccc(Cl)c1
inactive: Potency [1] | outcome [17] | caspase-3 activation [18] 0.0873% | outcome [3] | Potency [19] | caspase-3 activation [4] -0.037% | Potency [5] | Potency [7] | Potency [10] | Potency [11] | Potency [20] | activation [12] 0.857% | outcome [13] | Potency [14] | Potency [15] | Potency [16]

CN(C)c1ccccc1
inactive: Potency [1] | outcome [17] | caspase-3 activation [18] 0.927% | outcome [3] | Potency [19] | caspase-3 activation [4] -0.669% | Potency [5] | outcome [6] | Potency [7] | Potency [8] | Potency [9] | Potency [10] | Potency [11] | Potency [20] | activation [12] -3.2% | outcome [13] | Potency [15] | Potency [16]
